KDM5B inh – Primary screen for KDM5B Histone Demethylases FDH-coupled qHTS; Lysine-specific demethylase 5B (Homo sapiens), Q9UGL1; 220,000 tested, 2.6% active; Potency, µM (top dose mostly 57.7 µM), hits mostly inhibitors; KDM5B demethylase, FDH-coupled NADH fluorescence (FDH is formaldehyde dehydrogenase); AID 1347165, 2019; further: potency means the concentration at half of the fitted maximal effect; 0% is about no effect; nearly all actives have a fitted effect of over 70% in size
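KDM5BΔAP (200 nM final) in 50 mM HEPES pH 7.5, 0.01% Tween-20 was preincubated 10 min at RT with compound over a concentration range. Substrate mix (H3K4me3 12.5 µM, α-KG 25 µM, Fe²⁺, ascorbate, NAD⁺, FDH) was added, and NADH fluorescence change over 30 min gave dose-response curves.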
IP6K1 inhibitor – Primary qHTS assay for small molecule inhibitors of Inositol hexaphosphate kinase 1 (IP6K1); AID 1645851, 2021; 140,000 tested, 0.81% active; IP6K1 kinase, ADP-Glo luminescence, 2 h; active compounds read low; activity change, % (series mostly up to about 58 µM); Inositol hexakisphosphate kinase 1 (Homo sapiens), Q92551; in the data active means activity change below about -25%; further: on the % scale 0 is the no-effect control and ±100 the full control effect
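ADP-Glo luminescence measures ADP made by human IP6K1 during a 2 h RT reaction with ATP/IP6 (mix at 1.3 mM/130 uM); top library doses 57.5 and 19.1 uM final.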
HEK293 viab – GF-AFC viability counterscreen for inhibitors of alpha-synuclein gene (SNCA) expression | HEK-293-SNCA-luc viability, GF-AFC fluorescence, 24 h | Potency, µM (doses to about 57.1 µM), inactives show at the top dose activity change, negative = cytotoxicity, most hits filed as cytotoxic | 150,000 tested, 0.12% active | AID 1671193, 2021;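 further: potency means the concentration at half of the fitted maximal effect; 0% = DMSO-treated cells and -100% = medium-only wells without cells; nearly all actives have a fitted effect of over 30% in size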
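HEK-293-SNCA-luc cells (1500/well) plated 24 h, then exposed 24 h to a dilution series; GF-AFC added 30 min at 37C, fluorescence 405/540 nm; normalised to medium-only and DMSO wells, Hill fit.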
SNCA expr inh – Primary qHTS assay for inhibitors of alpha-synuclein gene (SNCA) expression | 140,000 tested, 0.17% active | Potency, µM (series often up to 57.2 µM), inactives show at the highest dose activity change, negative = inhibition, usual class: inhibitors | HEK-293 SNCA-luciferase knock-in, luminescence, 24 h;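 further: potency means the concentration at half of the fitted maximal effect; plate controls were DMSO cells for no effect and cell-free wells for full effect; nearly all actives have a fitted effect of over 45% in size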
* = called active by the depositor; i = inactive; ? = inconclusive; . = not tested or not shown; [ ] = another dose, or the depositor's remark. Compounds with a hit are over-represented: about 2.9% of the library has one in this group of screens. Unless noted, the call rests on the fitted dose curve; in most records, active means well fitted curve in the direction sought with a large enough effect; inconclusive means small, poorly fitted or top-dose-only effect, or another doubt; inactive means no such curve, though single readings can be large; an effect the other way counts as inactive or inconclusive.

SMILES | KDM5B inh | IP6K1 inhibitor | HEK293 viab | SNCA expr inh
CN(C)C[C@@H]1CN(C)C[C@H]1NC(=O)CCCc1ccccc1 | ? | -9 | 3% | 9%
O[C@@H]1C[C@@H](c2nc(-c3ccccn3)no2)N(Cc2cc3ccccc3o2)C1 | 32µM* | 12 | -2%[87.6 µM] | 94%[87.6 µM]
CN(C)C(=O)COC(=O)c1csc(NCc2ccccc2)n1 | i | . | . | .
NC(=O)Cn1ccc2cc(OCC3CCN(c4cc(NC5CC5)ncn4)CC3)cnc21 | 40µM* | -11 | -20%[87.6 µM] | -27%[87.6 µM]
Cc1noc(C)c1-c1cnc(Nc2ccc(CN3CCN(C)CC3)cc2)c2c1CCO2 | 25µM* | 10 | -13%[87.6 µM] | 61%[87.6 µM]
COc1ccc(-c2nc(C3CC3)nc3c2CCN(Cc2cccn2C)CC3)cc1 | 50µM* | 2 | ? | ?
COc1ccc(-c2nc(-c3c(C)noc3C)cc3c2cc(-c2ccccc2)n3C)cn1 | 28µM* | -10 | ? | ?
Cc1ccc(CNC(=O)N2CCc3c(nc4cc(-c5ccccc5Cl)[nH]n4c3=O)C2)cc1 | ? | 23 | 6% | ?
CN(c1cc(=O)c2ccnc(-c3ccc(O)c(F)c3)c2o1)C1CCOCC1 | 32µM* | 24 | -9%[87.6 µM] | 58%[87.6 µM]
Cc1ccc(-n2ncc3c(N4CCCCC4)ncnc32)cc1 | ? | 14 | 3% | 0.89µM*
CN1C(=O)N(C)C2(CCN(c3cc(C4CC(O)C4)ncn3)CC2)C1=O (stereo not drawn) | i | -1 | 7% | -5%
COc1ccccc1-c1cnc2n[nH]c(-c3ccccc3)c2n1 | 35µM* | 17 | 9%[87.6 µM] | ?
c1ccc(-c2cc(NCCCOc3cccnc3)n3nccc3n2)cc1 | 22µM* | 2 | -13% | 7%
CN(C)C[C@@H]1CN(c2ccccn2)C[C@H]1NC(=O)c1ccsc1 | 22µM* | 0 | 6% | 1%
O=C(Nc1ccsc1)N[C@H]1C[C@H]2C(=O)NC[C@@H](CCC(=O)N3CCCCC3)N2C1 | ? | 3 | -2%[87.6 µM] | 7%[87.6 µM]
CC1(CCCCN2CCOCC2)COc2ccc(C(=O)Nc3ccc(Cl)cc3)cc2N1 (stereo not drawn) | 25µM* | 3 | 4% | -5%
CCOc1ccc(-c2cc3c(=O)n(CCNC(=O)c4ccoc4)ccn3n2)cc1 | 22µM* | -5 | -1% | 79%
CC(C)C(=O)N1CCn2c(nnc2C2CCN(Cc3ccc(F)cc3F)C2)C1 (stereo not drawn) | . | 14 | 4% | 24%
CSc1cccc(NC(=O)CCc2ncc(-c3ccccc3F)o2)c1 | i | . | . | .
CCCCCCNC(=O)C(C#N)c1nc2ccccc2nc1N1CCCCC1 (stereo not drawn) | i | . | . | .
COc1ccc(-c2nc3nccc(-c4ccco4)n3n2)c(OC)c1 | 22µM* | -9 | -10% | 46%
O=C1CC(c2ccccc2)N(C(=O)CNC(=O)c2ccccn2)CCCCCN1 (stereo not drawn) | 28µM* | -3 | -10% | -24%
COc1ccc(-c2ccc(-c3nc(CC(C)C)no3)cn2)c2cccnc12 | 28µM* | -4 | -17% | -15%
O=C(Cc1cccs1)NCc1nnc2ccc(-c3ccccc3)nn12 | i | 32 | 9% | 3%
CCC[C@@H]1CN(C(=O)c2ccc(-c3ccc(C)o3)cc2)C[C@H]1NC(C)=O | 28µM* | 20 | 1% | -16%
SMILES | KDM5B inh | IP6K1 inhibitor | HEK293 viab | SNCA expr inh
COCCCNC(=O)C1CCCN(Cc2ccncc2)CCC(=O)NCC1 (stereo not drawn) | 25µM* | -5 | -15% | ?
O=C(NCc1cccs1)c1ccc2oc(-c3ccnc(Cl)c3)nc2c1 | . | 21 | -5%[12.5 µM] | -4%[87.6 µM]
O=C(Cc1cccc(F)c1)NCc1nnc2ccc(-c3ccc(Cl)cc3)nn12 | 25µM* | -6 | 11% | 2%
COc1cc(OC)c(C2=CCN(C(=O)COc3ccc(C)cc3Br)CC2)c(OC)c1 | i | . | . | .
Cc1cc(C)n2nc(C(=O)N3CCCC4(CNC(=O)O4)C3)cc2n1 (stereo not drawn) | 25µM* | -3 | 12% | ?
COc1ccc(C(=O)Nc2ccc(-c3noc([C@@H]4CCCN4Cc4ccc(OC(F)(F)F)cc4)n3)cn2)cc1 | ? | -2 | -7% | -12%
CCn1c(CO)nnc1C1CC(NC(=O)c2cnc3sccn3c2=O)C1 (stereo not drawn) | 28µM* | 0 | -1% | 1%
COc1ccc(C(=O)Oc2ccc3c(=O)c(-c4ccccc4)c(C)oc3c2)cc1 | i | . | . | .
COc1ccc(Cl)cc1C(C(=O)O)N1CCCN(c2ncccn2)CC1 (stereo not drawn) | 28µM* | 27 | 4% | 0%
COc1cccc(F)c1-c1ccc2c(n1)c(=O)ncn2Cc1ccccc1 | i | 8 | -7%[87.6 µM] | 1%[87.6 µM]
COc1cccc(-c2cc3c(=O)n(CCNC(=O)c4ccc(C(C)(C)C)cc4)ccn3n2)c1 | 25µM* | -14 | -16% | -13%
Cc1ccccc1-c1cccc(CN2CCOC(CCN)C2)c1 (stereo not drawn) | ? | -4 | ? | ?
CN1CCN(NC(=O)c2ccccc2Br)CC1 | i | . | . | .
COCCNC(=O)c1cc(-c2ccc(OC)cc2)nc2c1c(C1CCNC1)nn2C (stereo not drawn) | ? | -2 | 9% | -15%
Cc1nc2cnccn2c1C(=O)NCc1ccc(F)cc1 | . | 18 | . | .
CCN(CC)S(=O)(=O)c1ccc2c(c1)N(CC(=O)N1CCN(c3ccc(F)cc3)CC1)C(=O)CO2 | i | -2 | ? | -3%
CN(C)c1ncc2c(n1)C(C)(C(=O)NCc1cccc(Cl)c1)CCC2 (stereo not drawn) | 40µM* | 12 | -2%[87.6 µM] | -15%[87.6 µM]
CCCS(=O)(=O)C(C)C(=O)O (stereo not drawn) | i | . | . | .
COc1ccc(CN2CCNc3cnc(Oc4ccccc4)cc3C2)cc1O | ? | 9 | 1%[87.6 µM] | 6%[87.6 µM]
CCCCOc1c(C(=O)c2c(F)cc(C)cc2F)cnc2n[nH]cc12 | . | -5 | -11% | ?
O=C(NCCc1csc(-c2cccnc2)n1)C1NCCc2[nH]cnc21 (stereo not drawn) | 13µM* | -5 | 1% | -14%
CNC(=O)c1ccc2nc(-c3cccnc3Cl)oc2c1 | . | 9 | 3%[87.6 µM] | 51%[87.6 µM]
COC(=O)N1CCN(c2ccc3nnc(C)n3n2)CC1 | . | 9 | . | .
O=C1NC2(CCN(Cc3ccccc3)C2)COc2ccccc21 (stereo not drawn) | 40µM* | 5 | 9%[87.6 µM] | -5%[87.6 µM]
CC(C)(C)c1ccc(C(=O)NCc2nnc3c(-c4nc(C5CC5)no4)cccn23)cc1 | ? | 0 | -1% | 1%
COc1ccc(C(=O)Nc2ccc(-c3noc([C@@H]4CCCN4Cc4ccc(C(F)(F)F)cc4)n3)cn2)cc1 | 28µM* | -3 | -8% | -24%
O=C(CC1CCCCC1)NCc1nnc2cc(-c3nc(C4CC4)no3)ccn12 | 14µM* | 32 | 1% | 5%
CN(C)S(=O)(=O)N1CCN(C(=O)Cc2cccc(F)c2)CC1 | i | . | . | .
COc1ccc(-c2nc(C3CC3)nc3c2CCN(CC2CCCCC2)CC3)cc1 | 25µM* | -4 | 1% | -5%

Screening data from PubChem.
